In PubChem BioAssay (Tox21):
“And” between values parts separate entries of the source, which are not always exact repeats. Equal values may be shown once. Records with an inconclusive call do not appear. Entries that show only a call come without a potency. The source holds several records for some structures; these can differ, active in one and inactive in another. The source made the active and inactive calls. Unless noted, calls come from the whole dose curve; as a rule, active = well fitted curve in the direction sought with a large enough effect in the repeat runs; inconclusive = weak or mixed curves; inactive = no such curve, though single readings can be large; an effect the other way counts as inactive or inconclusive.

Legend:
[1] = target: Thyrotropin-releasing hormone receptor (Homo sapiens) (UniProt P34981); test: qHTS assay to identify small molecule agonists of the thyrotropin-releasing hormone receptor (TRHR) signaling pathway (AID 1346891; calls by dose curve;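 note: HEK293 cells expressing TRHR with calcium dye readout; series mostly up to about 58 µM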)
Sequence of Thyrotropin-releasing hormone receptor (Homo sapiens) (P34981 whole entry, looked up): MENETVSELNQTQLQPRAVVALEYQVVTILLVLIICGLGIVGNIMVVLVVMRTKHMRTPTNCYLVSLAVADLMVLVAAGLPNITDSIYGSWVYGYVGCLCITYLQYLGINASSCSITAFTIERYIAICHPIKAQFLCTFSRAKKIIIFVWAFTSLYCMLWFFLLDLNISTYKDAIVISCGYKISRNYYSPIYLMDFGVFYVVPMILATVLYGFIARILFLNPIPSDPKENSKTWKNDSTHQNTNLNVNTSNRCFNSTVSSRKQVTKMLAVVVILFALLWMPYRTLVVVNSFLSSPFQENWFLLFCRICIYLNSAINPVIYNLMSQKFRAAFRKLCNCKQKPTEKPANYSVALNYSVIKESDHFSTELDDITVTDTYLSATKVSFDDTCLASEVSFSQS
Outline: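 HEK293/TRHR cells, 1500 per well, 18 h 37 °C; Ca dye 2 h 37 °C; pin-tool compound addition (agonist mode); kinetic fluorescence 3 min, 1 s reads; 15 concentrations, triplicate.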

[2] = Human pregnane X receptor (PXR) small molecule agonists, qHTS cell viability counter screen (AID 1346977); note: nearly all actives have a fitted effect of over 50% in size; note: potency is the fitted concentration of half-maximal effect
Outline: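 Fluorescence read-out (CellTiter-Fluor) of viability in PXR-Luc HepG2 cells, multiplexed with the luciferase agonist read. Compounds in DMSO added after 5hr plating; 24hr total exposure at 37C, 5% CO2.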

[3] = Caspase-3/7 induction in HepG2 cells by small molecules, qHTS assay (AID 1346978); note: nearly all actives have a fitted effect of over 15% in size
Outline: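 Wild-type HepG2 cells, 2,000/well, settled 5 hr at 37 C and 5% CO2, then compound-treated for 17 hr; caspase-3/7 activity read by luminescent Caspase-Glo 3/7 after 30 min at room temperature.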

[4] = Caspase-3/7 induction in CHO-K1 cells by small molecules, qHTS cell viability counter screen (AID 1346979); note: nearly all actives have a fitted effect of over 35% in size; note: potency is the fitted concentration of half-maximal effect
Outline: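 CHO-K1 wt, 1,500 cells/well; 5hr pre-incubation 37C/5% CO2; compound pin transfer (DMSO); 16hr exposure; CellTiter-Fluor added, 1hr, fluorescence read.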

[5] = Caspase-3/7 induction in CHO-K1 cells by small molecules, qHTS assay (AID 1346980); note: nearly all actives have a fitted effect of over 15% in size
Outline: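 Wild-type CHO-K1 cells exposed to compounds for 17hr at 37 C, 5% CO2. Caspase-3/7 activity then measured by Caspase-Glo 3/7 luminescence after 30min at room temperature.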

[6] = Caspase-3/7 induction in HepG2 cells by small molecules, qHTS cell viability counter screen (AID 1346981); note: nearly all actives have a fitted effect of over 30% in size; note: potency is the fitted concentration of half-maximal effect
Outline: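 Wild-type HepG2 cells (2,000/well) were allowed to settle for 5 hr at 37 C, 5% CO2, then dosed with compounds in DMSO by pin transfer. After 16 hr at 37 C, CellTiter-Fluor was added and fluorescence read 1 hr later.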

[7] = target: Nuclear receptor subfamily 1 group I member 2 (Homo sapiens) (UniProt O75469); test: Human pregnane X receptor (PXR) small molecule agonists, qHTS assay (AID 1346982); note: nearly all actives have a fitted effect of over 35% in size; note: potency is the fitted concentration of half-maximal effect
Sequence of Nuclear receptor subfamily 1 group I member 2 (Homo sapiens) (O75469 whole entry, looked up): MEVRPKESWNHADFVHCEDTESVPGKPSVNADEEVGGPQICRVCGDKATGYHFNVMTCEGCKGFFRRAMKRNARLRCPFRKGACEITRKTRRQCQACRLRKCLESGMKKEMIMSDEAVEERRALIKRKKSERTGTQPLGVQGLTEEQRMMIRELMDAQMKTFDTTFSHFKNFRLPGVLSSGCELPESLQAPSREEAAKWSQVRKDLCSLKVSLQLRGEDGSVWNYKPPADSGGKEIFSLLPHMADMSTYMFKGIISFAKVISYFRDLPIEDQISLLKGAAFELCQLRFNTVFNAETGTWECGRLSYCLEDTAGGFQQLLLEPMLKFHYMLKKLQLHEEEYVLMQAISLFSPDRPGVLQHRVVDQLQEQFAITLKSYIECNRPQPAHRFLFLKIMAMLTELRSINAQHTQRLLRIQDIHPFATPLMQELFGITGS
Outline: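 PXR-Luc HepG2 cells (CYP3A4 promoter-driven luciferase) were seeded in medium with 5% charcoal-stripped FBS, left 5 hr at 37 C, then exposed to compounds in DMSO for 24 hr. Luminescence was read after ONE-Glo addition.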

[8] = target: Nuclear receptor subfamily 1 group I member 2 (Rattus norvegicus) (UniProt Q9R1A7); test: Rat pregnane X receptor (rPXR) activation by small molecules, qHTS assay (AID 1346983); conditions: rPXR luciferase reporter cells, One-Glo luminescence, 24 h; stronger effect = higher value; note: nearly all actives have a fitted effect of over 20% in size
Sequence of Nuclear receptor subfamily 1 group I member 2 (Rattus norvegicus) (Q9R1A7 whole entry, looked up): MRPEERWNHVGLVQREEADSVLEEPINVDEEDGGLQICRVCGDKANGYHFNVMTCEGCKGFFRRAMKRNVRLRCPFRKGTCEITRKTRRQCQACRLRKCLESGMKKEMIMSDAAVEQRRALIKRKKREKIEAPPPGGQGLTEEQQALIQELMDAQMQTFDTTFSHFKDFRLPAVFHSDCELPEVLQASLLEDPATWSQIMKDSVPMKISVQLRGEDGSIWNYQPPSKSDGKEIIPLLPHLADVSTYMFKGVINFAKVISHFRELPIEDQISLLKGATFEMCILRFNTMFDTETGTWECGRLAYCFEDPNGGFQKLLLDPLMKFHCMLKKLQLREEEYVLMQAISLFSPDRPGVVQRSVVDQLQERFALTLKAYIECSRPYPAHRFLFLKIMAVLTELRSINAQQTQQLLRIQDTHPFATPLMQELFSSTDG
Outline: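 Cell-based rPXR activation assay: rPXR cells, 2,000 per well, rested 5hr at 37 C, then exposed to compounds in DMSO for 24 hr at 37 C. Luciferase activity read by One-Glo luminescence after 30 min at room temperature.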

[9] = target: Nuclear receptor subfamily 1 group I member 2 (Homo sapiens) (UniProt O75469); test: CYP3A4 induction through human pregnane X receptor (PXR) by small molecules, qHTS assay (AID 1346984); note: nearly all actives have a fitted effect of over 40% in size; note: potency is the fitted concentration of half-maximal effect
Outline: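 DPX-2 cells (HepG2 co-transfected with PXR and CYP3A4 promoter-luciferase) treated with compounds 24 h at 37C; luciferin-IPA CYP3A4 substrate 3uM final added for 3 h, then One-Glo; luminescence read. qHTS format.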

[10] = target: Acetylcholinesterase (Homo sapiens) (UniProt P22303); test: Acetylcholinesterase (AChE) small molecule antagonists: colormetric cell-based qHTS assay (AID 1347395; calls by dose curve; note: nearly all actives have a fitted effect of over 30% in size; note: potency is the fitted concentration of half-maximal effect)
Sequence of Acetylcholinesterase (Homo sapiens) (P22303 whole entry, looked up): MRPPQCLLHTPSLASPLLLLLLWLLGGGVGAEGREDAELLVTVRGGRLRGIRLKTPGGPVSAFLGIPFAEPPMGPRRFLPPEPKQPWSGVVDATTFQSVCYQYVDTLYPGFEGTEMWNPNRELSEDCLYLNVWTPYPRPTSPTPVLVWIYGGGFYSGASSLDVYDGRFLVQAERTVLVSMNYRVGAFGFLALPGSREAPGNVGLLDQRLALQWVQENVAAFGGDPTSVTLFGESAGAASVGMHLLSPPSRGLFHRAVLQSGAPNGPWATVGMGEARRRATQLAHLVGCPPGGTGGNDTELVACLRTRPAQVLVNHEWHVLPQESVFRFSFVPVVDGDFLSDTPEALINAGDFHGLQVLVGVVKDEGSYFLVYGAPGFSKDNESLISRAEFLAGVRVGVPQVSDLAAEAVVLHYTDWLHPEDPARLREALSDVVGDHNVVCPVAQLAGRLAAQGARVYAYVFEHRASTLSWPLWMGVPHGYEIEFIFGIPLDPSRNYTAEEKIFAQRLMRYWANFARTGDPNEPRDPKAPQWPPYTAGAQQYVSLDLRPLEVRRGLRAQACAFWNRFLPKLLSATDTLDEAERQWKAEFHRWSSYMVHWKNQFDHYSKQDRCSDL
Outline: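 SH-SY5Y cells; cpd 30 min 37 C; + DTNB/acetylthiocholine, 90 min 37 C; colorimetric thiocholine read; qHTS.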

Compound | outcome [1] | Potency [2] | outcome [3] | Potency [4] | outcome [5] | Potency [6] | Potency [7] | max activation [8] | Potency [9] | Potency [10]
CCOC(=O)C(Cl)Cc1cc(-n2nc(C)n(C(F)F)c2=O)c(F)cc1Cl (configuration not stated) | inactive | inactive | inactive | inactive | inactive | inactive | inactive | – | – | –
O=C(NC(O)C(Cl)(Cl)Cl)NC(O)C(Cl)(Cl)Cl (configuration not stated) | inactive | inactive | inactive | inactive | inactive | inactive | inactive | -0.374% (inactive) | inactive | inactive
CC1NCCOC1c1ccccc1 (configuration not stated) | inactive | inactive | inactive | inactive | inactive | inactive | inactive | -1.57% (inactive) | inactive | inactive
O=[N+]([O-])c1cccc(CCl)c1 | inactive | inactive | inactive | inactive | inactive | inactive | – | – | – | –
N#CC(Br)(Br)C(N)=O | inactive | inactive | inactive | 61.1 µM (active) | inactive | inactive | – | – | – | –
C[N+]1(C)CCCCC1 | inactive | inactive | inactive | inactive | inactive | inactive | inactive | – | – | –
CCOC(=O)CC(SP(=S)(OC)OC)C(=O)OCC (configuration not stated) | inactive | inactive | inactive | inactive | inactive | inactive | 12.2 µM (active) and inactive | 0.377% (inactive) | inactive | 62.1 µM (active) and inactive
ClC(Cl)(Cl)Cl | inactive | inactive | inactive | inactive | inactive | inactive | inactive | -2.8% (inactive) | inactive | inactive
S=C=S | inactive | inactive | inactive | inactive | inactive | inactive | inactive | 3.06% (inactive) | inactive | inactive
C[C@@H](N)[C@@H](O)c1ccccc1 | inactive | inactive | inactive | inactive | inactive | inactive | inactive | -1.4% (inactive) | inactive | –
CC(C)[N+](C)(CCC(C(N)=O)(c1ccccc1)c1ccccc1)C(C)C | inactive | inactive | inactive | inactive | inactive | inactive | inactive | 0.796% (inactive) | inactive | inactive
N#CN | inactive | inactive | inactive | inactive | inactive | inactive | inactive | 0.661% (inactive) | inactive | inactive
CN(C)C(=O)Oc1cc(OC(=O)N(C)C)cc(C(O)CNC(C)(C)C)c1 (configuration not stated) | inactive | inactive | inactive | inactive | inactive | inactive | inactive | -1.43% (inactive) | inactive | inactive
O=C(O)C(F)(F)C(F)(F)C(F)(F)C(F)(F)C(F)(F)C(F)(F)F | inactive | inactive | inactive | inactive | inactive | inactive | inactive | – | – | –
C=C(C)[C@H]1CN[C@H](C(=O)O)[C@H]1CC(=O)O | inactive | inactive | inactive | inactive | inactive | inactive | inactive | -1.12% (inactive) | inactive | –
O=C1C2CC=CCC2C(=O)N1SC(Cl)(Cl)Cl (configuration not stated) | inactive | inactive and 21.3 µM (active) | inactive | 68.3 µM (active) and 12 µM (active) | inactive | inactive and 60.1 µM (active) | inactive | -17% (inactive) | inactive | inactive
Cc1ccc(Cl)c(O)c1 | inactive | inactive | inactive | inactive | inactive | inactive | inactive | -0.916% (inactive) | inactive | inactive
CCC1(c2cccc(O)c2)CCCCN(C)C1 (configuration not stated) | inactive | inactive | inactive | inactive | inactive | inactive | inactive | -1.16% (inactive) | inactive | –
CN1C(=O)COc2c(C(=O)NC3CN4CCC3CC4)cc(Cl)cc21 (configuration not stated) | inactive | inactive | inactive | inactive | inactive | inactive | inactive | -0.408% (inactive) | inactive | 38.9 µM (active)
CC(=NC#N)N(C)Cc1ccc(Cl)nc1 | inactive | inactive | inactive | inactive | inactive | inactive | inactive | – | – | –
CCC1(c2ccccc2)C(=O)N(COC)C(=O)N(COC)C1=O | inactive | inactive | inactive | inactive | inactive | inactive | inactive | 3% (inactive) | 10 µM (active) | inactive
NC(=O)OCCCc1ccccc1 | inactive | inactive | inactive | inactive | inactive | inactive | inactive | -3.96% (inactive) | inactive | inactive
